Reference: ChEMBL document CHEMBL1157539, “Thousands of chemical starting points for antimalarial lead identification” (Nature, 2010)

Assays:
Format in all cases: functional
Plasmodium falciparum [1] = experiment: GSK_TCMDC: Inhibition of Plasmodium falciparum 3D7 in whole red blood cells, using parasite LDH activity as an index of growth. Test compounds present at 2uM
Plasmodium falciparum [2] = experiment: GSK_TCMDC: Inhibition of Plasmodium falciparum Dd2 in whole red blood cells, using parasite LDH activity as an index of growth. Test compounds present at 2uM
HepG2 = experiment: GSK_TCMDC: Percent inhibition of human HepG2 cell line. Test compounds present at 10uM.

SMILES | Inhibition (Plasmodium falciparum [1]) | Inhibition (Plasmodium falciparum [2]) | Inhibition (HepG2)
CCCOc1ccccc1C(=O)Nc1nonc1-c1ccc(OCC)c(OCC)c1 | 99% | 89% | 46%
CCCCCCC(C)c1cc(O)c2c(c1)OC(C)(C)C=C2c1ccncc1 (centres undefined) | 98% | 29% | 0%
CCN(CCCN1CCCCC1)c1cc(C)nc(Nc2ccc(C(C)C)cc2)n1.O=C(O)C(F)(F)F | 100% | 51% | 34%
CCCCc1cc(NCc2ccncc2)nc(Nc2ccc(C)cc2)n1 | 100% | 59% | 7%
Cc1cccc2nc(-c3cccc(-c4cccc(NC(=O)c5cn(C)c(=O)n5C)c4)c3)[nH]c12 | 99% | 80% | 5%
CC(C)N1CCC(NCc2ccc(-c3ccc(Cl)cc3)cc2)CC1 | 99% | 48% | 50%
Cc1nc2ccc3ccc(CNc4ccc5c(c4)CN([C@H](CCC(=O)O)C(=O)O)C5=O)cc3c2c(=O)[nH]1 | 87% | 90% | 38%
Cc1cc(N[C@@H](Cc2ccccc2)C(=O)NCCOc2ccccc2)nc(Nc2ccccc2)n1.O=C(O)C(F)(F)F | 100% | 63% | 2%
COc1ccc2nccc(N3CCC(NCCNCc4cc5c(cn4)OCCO5)C3)c2n1.Cl (centres undefined) | 99% | 3% | 8%
O=C(Nc1cccc(-c2csc(-c3nc4ccccc4[nH]3)c2)c1)c1ccncc1 | 100% | 61% | 64%
CCCC(C)Nc1nc(C)cc(N[C@@H](CC(C)C)C(=O)NCCOc2ccccc2)n1.O=C(O)C(F)(F)F (some centres undefined) | 93% | 28% | 15%
O=S(=O)(Nc1cccc(CCN2CCCCC2CCN2CCCC2)c1)c1cccc2ccccc12 (centres undefined) | 97% | 6% | 23%
O=C(Nc1ccc(Cl)cc1)c1cccc2nc(C(F)(F)F)[nH]c12 | 93% | 98% | 84%
CCCOc1ccc(-c2nonc2NC(=O)c2cccc(OC)c2)cc1OCCC | 94% | 100% | 18%
O=C(Nc1cccc(-c2nn3ccccc3c2-c2ccnc(Nc3ccccc3)n2)c1)c1cc(F)ccc1F | 98% | 75% | 8%
CCc1cccc2c(C#N)cn(CC(=O)NCCc3ccccc3)c12 | 95% | 64% | 1%
CCC1CN2CCc3c([nH]c4ccccc34)C2CC1CC1=NCCc2c1[nH]c1ccc(OC)cc21.Cl (centres undefined) | 100% | 68% | 99%
O=C(Nc1cccc(CCNCc2ccccc2)c1)Nc1cccc2ccccc12.O=C(O)C(F)(F)F | 100% | 8% | 13%
COc1ccc(Cc2cccc(C(C(=O)NCc3cc(Cl)cc(Cl)c3)N3CCN(C)CC3)c2)cc1.O=C(O)C(F)(F)F (centres undefined) | 100% | 24% | 8%
CN1CCCN(Cc2ccc(-c3cccc(NC(=O)c4cccc(C#N)c4)c3)cc2)CC1.O=C(O)C(F)(F)F | 100% | 64% | 17%
CN(C)CCC(O)C=C(c1ccc(Cl)cc1)c1ccc(Cl)cc1 (centres undefined) | 93% | 85% | 33%

SMILES | Inhibition (Plasmodium falciparum [1]) | Inhibition (Plasmodium falciparum [2]) | Inhibition (HepG2)
COc1ccc(NC(=O)/C=C/c2ccccc2Cl)cc1OCCN1CCC(N2CCCCC2)CC1 | 100% | 49% | 3%
Cc1ccc2nc3c(cc(C(=O)NCc4ccccc4)c(=N)n3CCCn3ccnc3)c(=O)n2c1 | 93% | 0% | 10%
Cc1cc(NCCC(=O)NCCOc2ccccc2)nc(NCCOc2ccccc2)n1.O=C(O)C(F)(F)F | 92% | 20% | 8%
CCOc1cc(C(=O)Nc2cccnc2)ccc1-c1nc2cc(Cl)c(Cl)cc2[nH]1 | 100% | 70% | 9%
O=C(O)C(F)(F)F.OCC1CCN(Cc2ccc(-c3ccc(-c4nc5cc(F)ccc5[nH]4)cc3)cc2)CC1 | 100% | 95% | 17%
COc1ccc(NC(=O)c2ccc(-c3cc(NC(=O)c4ccnc(N5CCCC5)c4)ccc3C)s2)cc1N1CCN(C)CC1.O=C(O)C(F)(F)F | 100% | 100% | 15%
COc1cc(Nc2ccnc3cc(-c4nccs4)ccc23)ccc1OCCCc1nc2ccccc2[nH]1.Cl | 100% | 68% | 100%
COc1cccc(Nc2nc(C)cc(NCc3ccc(-n4ccnc4)cc3)n2)c1 | 100% | 99% | 0%
CN(C)CCOc1cc(NC(=O)/C=C/c2cccc3ccccc23)ccc1I | 98% | 7% | 55%
CCCCCn1c(Sc2ccc(C#N)c([N+](=O)[O-])c2)nnc1-c1cccs1 | 91% | 38% | 19%
Cc1noc(-c2ccccc2)c1CN1CCCC2(CC(C(=O)NCc3cccc(F)c3F)=NO2)C1.O=C(O)C(F)(F)F (centres undefined) | 85% | 28% | 0%
N=C(N)Nc1ccc(C(=O)O)c(O)c1 | 94% | 1% | 0%
CCN(CC)Cc1cc(Nc2ccnc3cc(Cl)ccc23)ccc1O.Cl.Cl.Cl | 100% | 99% | 0%
CN1CCN(c2ccnc3ccc(NC(=O)N(C)c4ccc(Cl)c(Cl)c4)cc23)CC1 | 100% | 85% | 5%
COc1ccc2c(NN=CC=Cc3ccccc3)ccnc2c1 | 100% | 100% | 9%
CS(=O)(=O)Cc1ccc(Nc2nccc(N3CCCc4cc(NC(=O)Nc5cccc(C(F)(F)F)c5)ccc43)n2)cc1 | 100% | 99% | 46%
CCCNC(=O)Nc1cc2cc(-c3cccc(CN4CCCCC4)c3)ccc2n2c(C)nnc12 | 100% | 50% | 60%
CO/C(=C\C=C\c1cc2cc(Cl)c(Cl)cc2[nH]1)C(=O)NCCCN1CCCC[C@H]1C | 100% | 91% | 41%
COc1ccc(Nc2nc(C)cc(NC3CCCC3)n2)cc1 | 98% | 59% | 34%
COc1cccc(CNC[C@@H](O)[C@H](Cc2ccccc2)NC(=O)c2cc(C3CCCC3)cc(N3CCCCS3(=O)=O)c2)c1.Cl | 96% | 83% | 7%
COc1cc(CN2CCC(N3CCc4cc(NC(=O)c5cc(C)on5)ccc43)C2)ccc1F (centres undefined) | 91% | 96% | 1%

SMILES | Inhibition (Plasmodium falciparum [1]) | Inhibition (Plasmodium falciparum [2]) | Inhibition (HepG2)
O=C(Nc1cccc(-c2cc(-c3c(Cl)cccc3Cl)no2)c1)c1cnc2ccccc2c1 | 87% | 34% | 0%
Cc1ccc2cc(NC(=O)CCCCCCCON3C(N)=NC(N)=NC34CCCCC4)ccc2n1.O=C(O)C(F)(F)F | 98% | 86% | 6%
Clc1nc(Cl)c2c(ccn2Cc2ccccc2)n1 | 100% | 61% | 0%
Oc1ccc(Nc2ccnc3cc(Cl)ccc23)cc1 | 100% | 97% | 0%
Nc1nc(N)c2cc(Sc3ccc4ccccc4c3)ccc2n1 | 95% | 92% | 66%
Clc1ccc(-c2ccc(C=NNc3nc(=Nc4ccccc4)[nH]c(=Nc4ccccc4)[nH]3)o2)cc1Cl | 97% | 75% | 1%
O=C(Nc1ccccc1N1CCOCC1)c1ncoc1-c1ccccc1C(F)(F)F | 89% | 60% | 0%
CS(=O)(=O)c1cccc(-c2cnc(N)c3cc(-c4ccc5c(c4)OCO5)ccc23)c1.O=CO | 91% | 23% | 37%
O=C(Nc1ccc(OC2CCN(Cc3ccc(F)cc3)C2)c(Cl)c1)c1ccc(F)cc1.O=C(O)C(F)(F)F (centres undefined) | 96% | 94% | 10%
CC1(C)N=C(N)N=C(Nc2ccc(Cl)cc2)N1.Cl | 97% | 0% | 8%
CC(C)(C)c1ccc(NC(=O)c2ccc(CN3CCCN(Cc4cccc(C#N)c4)CC3)cc2)cc1.O=C(O)C(F)(F)F | 99% | 12% | 54%
Cn1cc(C2CCN(CCCCCNC(=O)/C=C/c3ccc(Cl)c(Cl)c3)CC2)c2cc(O)ccc21 | 94% | 0% | 11%
Cc1occc1C(=O)Nc1nc(-c2ccccn2)nc2ccsc12 | 98% | 98% | 68%
COc1ccc2nccc(N3CCC(SCCNS(=O)(=O)c4ccc5c(c4)NC(=O)CS5)C3)c2n1.Cl (centres undefined) | 99% | 17% | 20%
Cc1ccc2c(N/N=C/c3ccccc3[N+](=O)[O-])cc(C)nc2c1 | 100% | 100% | 13%
CC(CN1CCN(CC(c2ccc(F)cc2)N2CCN(C)CC2)CC1)C(=O)c1ccc(O)cc1.O=C(O)/C=C\C(=O)O (centres undefined) | 97% | 10% | 0%
COc1ccc(Cl)cc1-c1nc(C(=O)NCCN2CCCCC2)c(C)s1.O=C(O)C(F)(F)F | 97% | 10% | 16%
CN1CCN(c2ccnc3ccc(NC(=O)c4ccc(Cl)c(Cl)c4)cc23)CC1 | 100% | 64% | 4%
CC(=O)Nc1cccc(CN(Cc2ccc(-c3ccc(CNCc4cccnc4)cn3)cc2)C(=O)Cc2cccnc2)c1.O=C(O)C(F)(F)F | 97% | 65% | 0%
Cc1cccc2nc(-c3ccc(-c4cccc(NC(=O)NCc5cccc(F)c5)c4)cc3)[nH]c12 | 94% | 5% | 27%
COc1ccc(NC(=O)Nc2ccc(-c3cccc(-c4nc5ccccc5[nH]4)c3)cc2)cc1 | 99% | 41% | 44%
